Measured values: the supplement of paper PMC11732987, “Enantioselective OTUD7B fragment discovery through chemoproteomics screening and high-throughput optimisation” (Communications Chemistry, 2025)

Assays:
Assay in all cases: log2 ratio of Biotin-Ahx-Ub-VS probe labelling (fragment/DMSO); higher = less target engagement (more negative = stronger competition), active = hit call of the paper (q ≤ 0.05, log2 ratio ≤ -1)
Conditions in all cases: compound concentration: 200 uM; treatment time: 3 h
USP19 = biological target: T1, USP19 (UniProt O94966)
T1 sequence (whole entry): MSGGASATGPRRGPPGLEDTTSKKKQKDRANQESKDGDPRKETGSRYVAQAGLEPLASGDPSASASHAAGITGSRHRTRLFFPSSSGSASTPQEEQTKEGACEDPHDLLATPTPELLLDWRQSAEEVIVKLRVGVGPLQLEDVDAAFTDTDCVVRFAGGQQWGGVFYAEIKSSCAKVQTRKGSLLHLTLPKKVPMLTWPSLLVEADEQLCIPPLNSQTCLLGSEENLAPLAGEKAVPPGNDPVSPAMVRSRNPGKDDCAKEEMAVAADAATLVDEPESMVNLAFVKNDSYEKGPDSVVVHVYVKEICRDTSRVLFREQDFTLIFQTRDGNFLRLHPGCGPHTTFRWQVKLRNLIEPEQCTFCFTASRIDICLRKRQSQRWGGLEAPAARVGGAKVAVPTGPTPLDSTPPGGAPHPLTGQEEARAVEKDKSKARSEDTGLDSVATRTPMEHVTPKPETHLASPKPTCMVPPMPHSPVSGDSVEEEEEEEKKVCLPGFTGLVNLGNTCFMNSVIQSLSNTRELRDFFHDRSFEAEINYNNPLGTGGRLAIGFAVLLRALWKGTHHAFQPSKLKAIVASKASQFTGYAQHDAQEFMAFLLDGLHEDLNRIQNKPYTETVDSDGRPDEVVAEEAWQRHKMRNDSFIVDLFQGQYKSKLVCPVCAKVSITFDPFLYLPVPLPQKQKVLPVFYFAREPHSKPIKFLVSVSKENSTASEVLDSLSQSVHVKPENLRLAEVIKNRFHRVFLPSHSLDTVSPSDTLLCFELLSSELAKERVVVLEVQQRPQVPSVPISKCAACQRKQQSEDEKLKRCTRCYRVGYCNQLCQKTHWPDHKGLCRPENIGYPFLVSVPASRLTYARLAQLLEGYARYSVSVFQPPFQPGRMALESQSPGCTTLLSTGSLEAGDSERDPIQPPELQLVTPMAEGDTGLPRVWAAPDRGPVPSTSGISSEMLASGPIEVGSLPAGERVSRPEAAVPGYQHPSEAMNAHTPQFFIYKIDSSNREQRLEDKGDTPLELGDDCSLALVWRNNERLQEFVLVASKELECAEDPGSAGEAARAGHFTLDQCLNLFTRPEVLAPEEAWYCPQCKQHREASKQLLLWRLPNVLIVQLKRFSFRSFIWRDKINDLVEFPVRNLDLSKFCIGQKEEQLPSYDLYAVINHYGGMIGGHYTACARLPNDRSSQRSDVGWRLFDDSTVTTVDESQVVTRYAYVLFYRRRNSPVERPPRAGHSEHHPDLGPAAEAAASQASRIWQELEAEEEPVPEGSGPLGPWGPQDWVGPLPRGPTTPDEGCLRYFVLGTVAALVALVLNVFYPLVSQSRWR
Outline: (§1)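 Labelling with Biotin-Ahx-Ub-VS (0.5 µM final, 1 h) followed a 3 h triplicate treatment of HEK293T lysate (495 µg per sample, Tris/CHAPS/IGEPAL buffer with protease inhibitors) with fragment at 200 µM or vehicle. Labelled DUBs were NeutrAvidin-enriched, digested with LysC and trypsin, and run by diaPASEF LC-MS/MS. The values, average log2 fragment/vehicle ratios by unpaired t-test, come from global-median-normalised Spectronaut label-free quantities. Proteins with ≥2 unique peptides were used.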

USP22 = biological target: T2, USP22 (UniProt Q9UPT9)
T2 sequence (whole entry): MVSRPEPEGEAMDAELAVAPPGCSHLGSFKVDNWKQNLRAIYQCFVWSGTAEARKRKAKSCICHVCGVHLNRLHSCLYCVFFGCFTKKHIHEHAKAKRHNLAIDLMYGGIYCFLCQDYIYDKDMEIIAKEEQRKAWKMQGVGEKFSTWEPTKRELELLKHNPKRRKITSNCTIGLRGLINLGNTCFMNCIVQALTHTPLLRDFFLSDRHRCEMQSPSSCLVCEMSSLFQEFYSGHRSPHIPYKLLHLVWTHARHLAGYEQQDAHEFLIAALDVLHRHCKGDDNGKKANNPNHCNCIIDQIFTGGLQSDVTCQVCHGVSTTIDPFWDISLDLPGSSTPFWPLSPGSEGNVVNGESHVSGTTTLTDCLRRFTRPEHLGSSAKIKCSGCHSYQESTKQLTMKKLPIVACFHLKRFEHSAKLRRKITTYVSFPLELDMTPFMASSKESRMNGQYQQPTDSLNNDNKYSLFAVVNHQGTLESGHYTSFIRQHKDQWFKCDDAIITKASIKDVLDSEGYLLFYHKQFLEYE
Outline: as §1

USP24 = USP24 (UniProt Q9UPU5)
Chain of USP24 (Q9UPU5 whole entry): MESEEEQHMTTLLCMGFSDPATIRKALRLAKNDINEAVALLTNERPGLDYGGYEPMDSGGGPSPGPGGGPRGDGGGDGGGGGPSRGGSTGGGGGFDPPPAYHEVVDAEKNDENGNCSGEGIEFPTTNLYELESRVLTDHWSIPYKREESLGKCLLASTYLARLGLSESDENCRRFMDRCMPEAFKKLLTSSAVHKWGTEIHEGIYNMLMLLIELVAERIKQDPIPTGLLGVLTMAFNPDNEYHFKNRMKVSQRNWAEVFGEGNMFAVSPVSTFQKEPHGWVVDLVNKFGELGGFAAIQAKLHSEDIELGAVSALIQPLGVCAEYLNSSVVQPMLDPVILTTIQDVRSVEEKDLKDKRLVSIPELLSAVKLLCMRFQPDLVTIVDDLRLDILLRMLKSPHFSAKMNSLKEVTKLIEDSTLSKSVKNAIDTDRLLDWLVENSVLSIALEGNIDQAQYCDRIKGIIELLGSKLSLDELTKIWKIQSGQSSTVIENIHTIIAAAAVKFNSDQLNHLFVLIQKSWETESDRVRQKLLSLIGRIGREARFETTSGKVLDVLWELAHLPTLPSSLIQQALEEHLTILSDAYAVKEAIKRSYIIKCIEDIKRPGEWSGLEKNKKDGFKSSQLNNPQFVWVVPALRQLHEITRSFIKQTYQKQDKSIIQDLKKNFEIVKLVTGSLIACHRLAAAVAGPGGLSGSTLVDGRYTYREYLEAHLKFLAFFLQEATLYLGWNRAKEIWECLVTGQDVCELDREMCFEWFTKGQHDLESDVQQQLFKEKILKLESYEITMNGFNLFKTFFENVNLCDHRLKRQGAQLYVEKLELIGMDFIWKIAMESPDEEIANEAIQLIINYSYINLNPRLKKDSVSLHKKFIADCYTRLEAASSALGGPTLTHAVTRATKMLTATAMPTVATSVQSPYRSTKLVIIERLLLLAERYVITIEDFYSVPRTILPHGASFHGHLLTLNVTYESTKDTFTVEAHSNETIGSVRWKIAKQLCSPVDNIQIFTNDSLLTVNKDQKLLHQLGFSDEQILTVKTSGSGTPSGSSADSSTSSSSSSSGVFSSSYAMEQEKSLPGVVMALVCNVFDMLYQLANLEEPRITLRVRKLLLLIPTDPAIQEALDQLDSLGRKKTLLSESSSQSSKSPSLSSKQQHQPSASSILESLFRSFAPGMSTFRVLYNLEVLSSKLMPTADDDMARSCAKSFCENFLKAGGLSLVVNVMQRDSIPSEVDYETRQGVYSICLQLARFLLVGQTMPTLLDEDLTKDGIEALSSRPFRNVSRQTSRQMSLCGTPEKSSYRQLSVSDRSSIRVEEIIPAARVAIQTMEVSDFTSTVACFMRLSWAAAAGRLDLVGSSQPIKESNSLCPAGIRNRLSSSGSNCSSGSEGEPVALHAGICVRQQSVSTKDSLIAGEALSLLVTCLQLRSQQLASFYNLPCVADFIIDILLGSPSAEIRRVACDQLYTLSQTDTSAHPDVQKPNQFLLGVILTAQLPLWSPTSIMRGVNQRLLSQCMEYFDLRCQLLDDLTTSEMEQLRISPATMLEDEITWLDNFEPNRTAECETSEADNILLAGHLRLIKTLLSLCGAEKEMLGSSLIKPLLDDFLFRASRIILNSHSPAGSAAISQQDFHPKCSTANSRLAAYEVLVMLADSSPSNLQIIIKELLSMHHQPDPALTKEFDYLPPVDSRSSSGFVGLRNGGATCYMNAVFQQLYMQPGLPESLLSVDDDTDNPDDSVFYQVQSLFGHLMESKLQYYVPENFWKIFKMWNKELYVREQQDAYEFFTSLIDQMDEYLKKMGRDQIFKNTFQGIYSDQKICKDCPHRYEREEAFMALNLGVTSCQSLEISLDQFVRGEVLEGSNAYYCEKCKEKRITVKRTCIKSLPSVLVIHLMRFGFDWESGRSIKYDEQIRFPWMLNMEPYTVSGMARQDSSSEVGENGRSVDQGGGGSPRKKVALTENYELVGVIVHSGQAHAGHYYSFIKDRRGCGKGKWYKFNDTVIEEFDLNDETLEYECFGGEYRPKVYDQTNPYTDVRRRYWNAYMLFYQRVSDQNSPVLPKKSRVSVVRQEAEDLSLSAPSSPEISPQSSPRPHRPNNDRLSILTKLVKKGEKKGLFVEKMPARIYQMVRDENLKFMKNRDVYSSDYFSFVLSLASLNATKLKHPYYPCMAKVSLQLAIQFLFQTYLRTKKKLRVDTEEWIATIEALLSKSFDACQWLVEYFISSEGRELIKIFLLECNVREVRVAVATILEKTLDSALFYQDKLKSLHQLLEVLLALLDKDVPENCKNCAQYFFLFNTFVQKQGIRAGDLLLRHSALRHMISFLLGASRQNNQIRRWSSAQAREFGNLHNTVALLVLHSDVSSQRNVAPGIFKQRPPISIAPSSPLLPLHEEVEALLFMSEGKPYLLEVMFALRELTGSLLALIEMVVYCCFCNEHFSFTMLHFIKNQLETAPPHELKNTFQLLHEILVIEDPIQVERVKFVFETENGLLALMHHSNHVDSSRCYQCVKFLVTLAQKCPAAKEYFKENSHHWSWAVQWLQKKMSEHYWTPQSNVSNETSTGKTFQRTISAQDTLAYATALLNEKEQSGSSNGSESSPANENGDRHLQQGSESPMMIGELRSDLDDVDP
Outline: as §1

USP25 = biological target: T3, USP25 (UniProt Q9UHP3)
T3 sequence (whole entry): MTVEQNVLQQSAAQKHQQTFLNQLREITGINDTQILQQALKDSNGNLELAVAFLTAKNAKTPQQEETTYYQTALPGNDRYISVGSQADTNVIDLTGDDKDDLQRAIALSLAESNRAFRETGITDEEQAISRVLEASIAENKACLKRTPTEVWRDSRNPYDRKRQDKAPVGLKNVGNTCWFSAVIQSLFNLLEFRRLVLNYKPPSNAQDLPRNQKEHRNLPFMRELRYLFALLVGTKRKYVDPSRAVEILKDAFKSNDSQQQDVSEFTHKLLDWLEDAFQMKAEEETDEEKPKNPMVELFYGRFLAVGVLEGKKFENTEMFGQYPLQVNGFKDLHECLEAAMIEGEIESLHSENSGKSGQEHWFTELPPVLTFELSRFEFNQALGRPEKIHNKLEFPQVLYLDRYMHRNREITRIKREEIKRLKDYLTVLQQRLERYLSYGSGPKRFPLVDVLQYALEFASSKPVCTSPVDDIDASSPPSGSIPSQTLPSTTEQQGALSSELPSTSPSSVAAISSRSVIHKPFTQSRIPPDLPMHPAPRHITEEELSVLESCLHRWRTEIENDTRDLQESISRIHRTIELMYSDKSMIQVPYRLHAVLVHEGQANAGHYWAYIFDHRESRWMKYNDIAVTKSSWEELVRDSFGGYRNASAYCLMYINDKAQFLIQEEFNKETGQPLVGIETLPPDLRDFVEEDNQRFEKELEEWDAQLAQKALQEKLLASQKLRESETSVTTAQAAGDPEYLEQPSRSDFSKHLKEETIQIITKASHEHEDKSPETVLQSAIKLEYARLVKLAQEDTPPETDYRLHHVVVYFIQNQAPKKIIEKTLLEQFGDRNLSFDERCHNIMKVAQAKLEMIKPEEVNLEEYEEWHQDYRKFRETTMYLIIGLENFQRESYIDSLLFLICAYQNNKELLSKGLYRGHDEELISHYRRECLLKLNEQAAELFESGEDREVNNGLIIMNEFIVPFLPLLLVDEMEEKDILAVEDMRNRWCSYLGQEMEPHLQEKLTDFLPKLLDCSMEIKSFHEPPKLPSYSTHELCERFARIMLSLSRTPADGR
Outline: as §1

USP28 = biological target: T4, USP28 (UniProt Q96RU2)
T4 sequence (whole entry): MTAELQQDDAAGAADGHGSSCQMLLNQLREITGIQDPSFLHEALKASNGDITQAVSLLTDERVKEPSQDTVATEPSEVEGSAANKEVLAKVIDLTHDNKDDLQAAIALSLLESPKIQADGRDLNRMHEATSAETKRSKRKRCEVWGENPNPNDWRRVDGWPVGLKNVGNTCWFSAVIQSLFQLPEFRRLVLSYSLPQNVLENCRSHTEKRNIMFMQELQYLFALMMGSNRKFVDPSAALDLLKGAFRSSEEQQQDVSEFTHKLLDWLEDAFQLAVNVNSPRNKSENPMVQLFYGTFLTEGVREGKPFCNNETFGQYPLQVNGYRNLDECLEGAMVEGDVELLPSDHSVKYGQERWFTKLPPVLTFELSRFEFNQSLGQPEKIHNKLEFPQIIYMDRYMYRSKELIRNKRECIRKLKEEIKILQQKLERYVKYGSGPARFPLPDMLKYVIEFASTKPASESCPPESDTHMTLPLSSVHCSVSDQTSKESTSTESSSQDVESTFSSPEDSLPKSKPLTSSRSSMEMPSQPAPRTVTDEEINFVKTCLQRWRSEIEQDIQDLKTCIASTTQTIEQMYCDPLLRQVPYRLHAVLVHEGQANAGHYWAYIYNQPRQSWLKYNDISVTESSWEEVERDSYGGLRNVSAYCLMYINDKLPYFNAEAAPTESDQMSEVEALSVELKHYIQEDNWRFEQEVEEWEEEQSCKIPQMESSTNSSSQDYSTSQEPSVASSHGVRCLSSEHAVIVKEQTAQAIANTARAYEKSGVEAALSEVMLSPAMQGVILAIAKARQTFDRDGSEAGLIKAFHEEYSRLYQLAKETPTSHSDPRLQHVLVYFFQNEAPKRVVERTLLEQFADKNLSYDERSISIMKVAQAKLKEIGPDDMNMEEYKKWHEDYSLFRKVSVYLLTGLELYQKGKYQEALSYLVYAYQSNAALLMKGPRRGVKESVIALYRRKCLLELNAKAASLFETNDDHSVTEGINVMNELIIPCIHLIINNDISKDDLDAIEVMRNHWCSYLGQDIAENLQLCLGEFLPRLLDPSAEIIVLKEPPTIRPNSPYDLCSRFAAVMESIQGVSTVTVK
Outline: as §1

Measured: log2 ratio of Biotin-Ahx-Ub-VS probe labelling

Cc1c(NC(=O)CCl)c(=O)n(-c2ccccc2)n1C
inactive: USP19 -0.181 | USP22 -0.000691 | USP24 -0.125 | USP25 -0.16 | USP28 -0.182
